NS1 function inh = influenza NS1 inhibition; Potency, µM (doses to about 46.1 µM), without a hit: at the top dose activity, positive = more growth; 0.4% of 270,000 active; AID 2326; calls by dose curve; further: potency means the concentration at half of the fitted maximal effect; actives are rising curves; nearly all actives have a fitted effect of over 50% in size
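OD600 was taken as the measure of yeast growth restored by compound in an NS1-expressing S. cerevisiae strain. Cells had been washed out of glucose medium and diluted 1:100 into galactose -URA medium, pH 6.0.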
Shiga toxin inh = inhibitors of Shiga toxin in Vero cells; Vero cells, Shiga toxin protein synthesis inhibition reporter; inhibition, % at 38.7 µM; 9.2% of 290,000 active; AID 2315; in the data active means inhibition mostly above about 28%, no sharp cut-off; inactive means mostly below about 43%; further: 0% is about no effect
Cycloheximide cs = counter-screen hit for Shiga toxin inhibitors, cycloheximide; cell reporter, cycloheximide protein synthesis inhibition counterscreen; max response, %; 12% of 300,000 active; in the data active means max response mostly above about 13%, no sharp cut-off; inactive means mostly below about 14%; further: read at 38.3 µM for the half of the compounds with a filed dose; 0% is about no effect
Pf growth 96h = P. falciparum growth inhibition at 96 hours; 6.9% of 320,000 active; Potency, µM (doses to about 28.7 µM), for the others: at the top dose activity change, negative = inhibition, most hits filed as inhibitors; AID 504834; P. falciparum luciferase reporter growth, 96 h; further: potency means the concentration at half of the fitted maximal effect; on the % scale 0 is the no-effect control and ±100 the full control effect
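Luminescence readout: decreased luciferase signal marks inhibited growth of reporter-expressing P. falciparum in infected red cells (2% hematocrit, 0.05% parasitemia final), exposed to compound two generations (96 h, 37 C, 5% CO2).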
Pf growth 48h = P. falciparum growth inhibition at 48 hours (one generation); Potency, µM (doses to about 28.7 µM), without a hit: at the top dose activity change, negative = inhibition, most hits filed as inhibitors; 5.9% of 310,000 active; P. falciparum luciferase growth in erythrocytes, 48 h; further: potency means the concentration at half of the fitted maximal effect; on the % scale 0 is the no-effect control and ±100 the full control effect
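Firefly luciferase activity from engineered P. falciparum reports growth; inhibitors lower the luminescent signal. Cultures contained 2% hematocrit erythrocytes at 0.1% final parasitemia.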
Active calls of the source: *; ? = inconclusive; / = no result given; + = active, no number. In the library only some 21% were active in any assay of this set; here they are far more common. Unless noted, the call rests on the fitted dose curve; in most records, active means well fitted inhibition curve with a large enough effect; inconclusive means small, poorly fitted or top-dose-only effect, or another doubt; inactive means no such curve, though single readings can be large or run the other way.

SMILES | NS1 function inh | Shiga toxin inh | Cycloheximide cs | Pf growth 96h | Pf growth 48h
COCCn1cc(C(=O)c2cc(Br)ccc2O)cc(C#N)c1=O | / | 21 | -2 | ? | 0%
Cc1cc(NC(=O)c2cc(-c3cccc(Cl)c3)on2)no1 | -9% | -12 | 2 | 28% | 127%
COc1cccc(CC2(CO)CCCN(Cc3ccc4c(c3)OCCO4)C2)c1 (configuration not stated) | 1% | -16 | -1 | 10µM* | -36%
O=C(COc1ccc(Br)cc1Cl)NC1CCN(Cc2ccccc2)CC1 | -21% | -5 | -3 | 12µM* | ?
Cc1cc(C(F)(F)F)n2nc(-c3cccs3)cc2n1 | 4% | 39* | 31* | 0% | 54%
COc1cc(NC(=O)Cc2cccc3ccccc23)c(C(=O)O)cc1OC | -2% | / | -2 | -13% | 26%
COc1ccc(NC(=O)C2CCC2)cc1S(=O)(=O)N1CCOCC1 | / | / | / | ? | -16%
CC(C)C(C(=O)NC1=NCCS1)c1ccc(Cl)cc1 (configuration not stated) | / | -5 | 6 | ? | 3.7µM*
CNC(=O)CN1C(=O)NC2(CCc3ccccc3C2)C1=O (configuration not stated) | / | -14 | -8 | 11% | 35%
Cc1sc(N)nc1-c1c(C)n(C)c2ccccc12 | -5% | 0 | -3 | 3% | 1%
CCOC(=O)Cn1c(S(=O)(=O)Cc2ccc(Cl)cc2)nc(-c2ccccc2)c1-c1ccccc1 | 12% | -2 | -1 | 10µM* | ?
CCCCN1C(=O)/C(=C2/Sc3ccc(OC)cc3N2CC)SC1=S | 0% | / | -2 | 9.3µM* | 31%
Oc1ccc(-c2nc3ccccc3s2)cc1 | -40% | 32 | 32* | 2% | 185%
COc1ccccc1CNC(=O)c1ccc(CNc2c(N3CCCC3)c(=O)c2=O)cc1 | -35% | -10 | -6 | 4.7µM* | ?
Cc1ccc2c(Cl)cc(Cl)c(OCC(=O)O)c2n1 | / | -11 | -3 | 0% | 16%
O=C(c1cc(-c2cccnc2)nc2ccc(Cl)cc12)N1CCN(S(=O)(=O)c2cccs2)CC1 | -10% | -15 | -1 | -40% | 6%
O=C(NN=C1CCCCCCCCCCC1)c1ccncc1 | / | 5 | 9 | 42% | 13%
O=c1[nH]c(=S)[nH]c(O)c1N=Nc1ccc(SC(F)F)cc1 | 2% | 25 | 33* | 2% | 0%
O=C1C(=O)N(CCCN2CCOCC2)C(c2cccs2)/C1=C(/O)c1ccc2c(c1)OCO2 (configuration not stated) | -2% | 16 | 29* | ? | 15%
CCn1c(SCC(=O)c2ccc(O)c(O)c2)nnc1-c1ccccc1 | 30% | 61 | 34* | ? | ?
COC(=O)c1cn(CCOc2ccccc2)c2ccccc12 | -30% | 79* | 55* | / | -16%
CCOc1ccc(NS(=O)(=O)c2ccc(NC(=S)NC(=O)C(C)C)cc2)cc1 | 14% | 1 | -1 | / | -24%
NC(=O)c1c(NC(=O)c2cnccn2)sc2c1CCCC2 | / | 32 | 16* | 64% | 106%
NS(=O)(=O)c1ccc(O)c(NC(=O)c2ccc([N+](=O)[O-])o2)c1 | -1% | -6 | 2 | 10µM* | 7.4µM*
COc1cc(S(=O)(=O)Nc2cccc3cn[nH]c23)c(OC)cc1C | -17% | -22 | -4 | 2.9µM* | 10µM*
SMILES | NS1 function inh | Shiga toxin inh | Cycloheximide cs | Pf growth 96h | Pf growth 48h
CC1CN(C(=O)c2cccs2)CCN1C(=O)c1cccs1 (configuration not stated) | 2% | -5 | -3 | 37% | 15%
Cc1ccccc1Nc1nnc(SCC(=O)NCc2cccs2)s1 | -3% | -5 | -2 | ? | ?
Cc1cc(Cl)c(S(=O)(=O)NC(C)C)cc1OCC(N)=O | 2% | 2 | 1 | 15% | -13%
CCOC(=O)N1CCC(NC(=O)c2ccc3c(c2)N(C)CCS3)CC1 | -2% | -5 | 8 | ? | 12µM*
O=C(Nc1ccc2c(c1)OCO2)Oc1ccccc1 | -12% | 76* | 38* | -23% | 100%
Cc1ccc(NC(=O)NN2CCOCC2)cc1 | 3% | 29 | 16* | ? | 46%
On1c(-c2ccccc2)nc2ccc(Cl)cc21 | -78% | 84* | 26 | ? | ?
S=C(NCc1ccco1)N1CCN(C/C=C/c2ccccc2)CC1 | 3% | 13 | -1 | 19% | -21%
CC(NC(=O)CCNC(=O)c1ccc(Br)cc1)c1ccc(S(N)(=O)=O)cc1 (configuration not stated) | / | / | / | -6% | 29%
S=C(NCc1ccco1)N1CCN(Cc2ccc(Cl)cc2Cl)CC1 | -52% | 10 | -4 | 10µM* | ?
C/C(Cl)=C/CSc1nnc2n(N)c(=O)c3ccccc3n12 | 7% | 18 | 3 | -8% | -13%
CCNc1nc(NC(N)=S)nc(NC(C)(C)C)n1 | 5% | -19 | -2 | 17% | -13%
OCCCNC(=S)Nc1ccc(Br)cc1Cl | 0% | 34* | 21* | 58% | 47%
O=C(Cc1ccc(Br)cc1)NC1CCCc2ccccc21 (configuration not stated) | -3% | -5 | 5 | -14% | -11%
CN1CCc2c(sc3nc(SCC(=O)N4CCOCC4)n(-c4ccc(Cl)cc4)c(=O)c23)C1 | 10% | -4 | -3 | -19% | ?
Cc1ccc(NC(=O)CCN2C(=O)c3ccccc3C2=O)cc1 | -12% | 5 | 12 | 12µM* | 3%
CN(C(=S)NC(=O)CCCOc1ccc(Cl)cc1Cl)c1ccccc1 | -96% | 16 | 16 | 46% | /
COc1ccccc1CCNC(=O)CSc1nnc2ccc(-c3ccncc3)nn12 | / | -5 | -3 | ? | 5%
COc1ccc(/C=N/Nc2ccc([N+](=O)[O-])cc2)cc1Cn1cc([N+](=O)[O-])cn1 | 2% | 43 | 11* | / | 7%
O=C(Nc1ccccc1Br)C1CCN(C(=O)Cc2ccccc2)CC1 | 12% | -13 | -4 | 47% | -18%
Cc1ccn2cc(-c3cc4ccccc4oc3=O)nc2c1 | -5% | 76* | 44* | 8% | 249%
C(/C=C/c1ccco1)=N/N1CCN(c2ccccc2)CC1 | 6% | 106* | 34* | 153% | 114%
O=C(Nc1nnc(COc2ccc(F)cc2)s1)c1cccs1 | 3% | -13 | 3 | 8% | 14%
COc1ccccc1CNC(=O)C/C(C)=N/NC(=O)Cc1ccc(Cl)cc1 | 5% | -6 | -3 | ? | 9%
C/C(=N\NC(=O)CCC(=O)Nc1ccc(C)c(C)c1)c1cccs1 | 1% | 13 | 7 | 47% | 2%
CCC(=O)Nc1ccc(NC(=O)c2ccc3c(c2)OCO3)cc1 | 4% | 24 | 9 | / | /
Fc1ccc(-c2ncc3ccccn23)cc1 | 0% | 33 | 33* | ? | 57%
O=C(/C=C/c1ccc([N+](=O)[O-])cc1)c1cccnc1 | -23% | -6 | -2 | -26% | -1%
Cc1ccccc1NC(=S)N(Cc1ccccc1)Cc1cccnc1 | -1% | -13 | 11 | -5% | ?

Bioassay records (PubChem BioAssay)
